This note sets out measurements from PubChem BioAssay (NCI).

Structures are written as SMILES. About 79,000 compounds went through this panel and 15% of them were active in at least one assay; those are over-represented in the sample as a whole. Active and inactive are the calls of the source. Rule as the data show it: active = growth inhibition above about 70%; inactive = the rest.

Experiment [1] in a line: NCI Yeast Anticancer Drug Screen. Data for the mec2-1 strain (AID 157). The conditions noted are these: S. cerevisiae mec2-1 strain, at 50.0 µM, hits give high values. In a few lines: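 Strain: mec2-1 (DNA repair/cell cycle alteration). Compound exposure, then growth measured; inhibition expressed relative to vehicle.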
Experiment [2] in a line: NCI Yeast Anticancer Drug Screen. Data for the sgs1 mgt1 strain (AID 161).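 Also: 0% = growth of cultures given vehicle only.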 Conditions: S. cerevisiae sgs1 mgt1 strain, at 50.0 µM, hits give high values. The method in brief:
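Mutant yeast exposed to compound; growth scored against vehicle-only wells.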

Experiment [3] in a line: NCI Yeast Anticancer Drug Screen. Data for the cln2 rad14 strain (AID 165).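 Also: 0% = growth equal to vehicle treated cultures.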 The conditions noted are these: S. cerevisiae cln2 rad14 strain, at 50.0 µM, hits give high values. The method in brief: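 Compounds are applied to the cln2 rad14 yeast strain, and growth is then compared with that of vehicle-treated cultures to give inhibition.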
Experiment [4] is described as follows: NCI Yeast Anticancer Drug Screen. Data for the bub3 strain (AID 167). The conditions noted are these: S. cerevisiae bub3 mutant strain, at 50.0 µM, hits give high values. In a few lines:
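Whole-cell yeast assay. The mutant strain was incubated with compounds, and growth inhibition was determined by comparison with vehicle-treated cells.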

Experiment [5] in a line: NCI Yeast Anticancer Drug Screen. Data for the mlh1 rad18 strain (AID 175). The conditions noted are these: S. cerevisiae mlh1 rad18 strain growth inhibition; at 50.0 µM; hits give high values. In a few lines: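 Read-out is yeast growth inhibition, calculated against vehicle-only controls. The compound was applied to a strain engineered with DNA damage repair alterations.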

`CCCCCCCCCCCCCCCC(=O)NCC(=O)NC1C(CO)OC(Nc2ncnc3nc[nH]c23)C(O)C1O` (stereo not given): the growth inhibition in experiment [1] is 19% (inactive); in experiment [2] it was 82.7% (active); in experiment [3], 14.7% (inactive); in experiment [4], 76.2% (active); in experiment [5], -11.7% (inactive).
For `CC(=O)NCC1CCCO1` (stereo not given), the growth inhibition was -18.6% (inactive) in experiment [1]; -20.4% (inactive) in experiment [2]; 3.85% (inactive) in experiment [3]; 3.75% (inactive) in experiment [4]; -5.9% (inactive) in experiment [5].
Regarding `COC(=O)C(=O)C(/C=N/C(=S)NC1CCCCC1)=C(\O)c1ccc(F)cc1`, the growth inhibition in experiment [1] was -24.7% (inactive); in experiment [2], -8.5% (inactive); in experiment [3], -5.05% (inactive); in experiment [4] it was -15.8% (inactive); in experiment [5], -2.7% (inactive).
Regarding `COC1OC(COS(=O)(=O)c2ccc(C)cc2)C(OS(=O)(=O)c2ccc(C)cc2)C1OCc1ccccc1` (stereo not given), the growth inhibition was 2.85% (inactive) in experiment [1]; 3.9% (inactive) in experiment [2]; -15.7% (inactive) in experiment [3]; -0.65% (inactive) in experiment [4]; -1.4% (inactive) in experiment [5].
`CC(=O)Nc1nc(C)c(CCCOc2ccc([N+](=O)[O-])cc2)c(Cl)n1`: the growth inhibition was 11.4% (inactive) in experiment [1]; 4% (inactive) in experiment [2]; 1.4% (inactive) in experiment [3]; 27.1% (inactive) in experiment [4]; 12.2% (inactive) in experiment [5].
`C=C(C)CBr`: the growth inhibition in experiment [1] was -7.55% (inactive); in experiment [2], -5.95% (inactive); in experiment [3] it was 5.35% (inactive); in experiment [4], -5.45% (inactive); in experiment [5] it was -3.5% (inactive).
Take `COc1cc(/C=N/NC(=O)C(=O)N/N=C/c2cc(OC)c(OC)c(OC)c2)cc(OC)c1OC`: the growth inhibition in experiment [1] was -34.1% (inactive); in experiment [2], -24.7% (inactive); in experiment [3], 3.9% (inactive); in experiment [4] it was -20% (inactive); in experiment [5] it was -21.1% (inactive).
With `CC(=N\N=C\c1ccccn1)/C(C)=N/N=C(C)/C(C)=N/N=C/c1ccccn1`, the growth inhibition was 17.9% (inactive) in experiment [1]; 7.9% (inactive) in experiment [2]; 11.4% (inactive) in experiment [3]; 1.95% (inactive) in experiment [4]; -23.1% (inactive) in experiment [5].
Taken in the same sequence, the figures for `Cc1cccc(NC(=O)CSc2nnc(-c3ccc(N=Cc4ccc(Cl)cc4)cc3)o2)c1` were -24.1% (inactive), 9.25% (inactive), -42.5% (inactive), 6.8% (inactive) and 14.7% (inactive).
As for `CSc1n[nH]c(-c2cccs2)n1`, the growth inhibition in experiment [1] was -15.7% (inactive); in experiment [2], 19.9% (inactive); in experiment [3], -8.3% (inactive); in experiment [4] it was -6.35% (inactive); in experiment [5], -0.9% (inactive).
In the case of `CCOc1cc(/C=N\NC(=S)N/N=C/c2ccc(O)c(OCC)c2)ccc1O`, the growth inhibition was -0.75% (inactive) in experiment [1]; -4.35% (inactive) in experiment [2]; 1.55% (inactive) in experiment [3]; -6.65% (inactive) in experiment [4]; 29.9% (inactive) in experiment [5].
In the case of `CN(C)CCCC[N+](C)(C)Cc1ccc(C[N+](C)(C)CCCC[N+](C)(C)Cc2ccc(CCl)cc2)cc1`, the growth inhibition in experiment [1] was -15% (inactive); in experiment [2], -7.2% (inactive); in experiment [3], -0.95% (inactive); in experiment [4], -1.9% (inactive); in experiment [5], -3.55% (inactive).
`COC(=O)C1c2ccccc2CC(=O)N1NC(C)=O` (stereo not given): the growth inhibition in experiment [1] was 1.65% (inactive); in experiment [2], -19.4% (inactive); in experiment [3], 9.65% (inactive); in experiment [4], 5.3% (inactive); in experiment [5], 10.4% (inactive).
Taken in the same sequence, the figures for `CCNC(CCCC1CCCCC1)C(=O)O` (stereo not given) were -18.4% (inactive), -3.5% (inactive), -27.2% (inactive), -18.5% (inactive) and 4.7% (inactive).
With `CCOC(=O)NC(C)=O`, the growth inhibition is -27.9% (inactive) in experiment [1]; 14.1% (inactive) in experiment [2]; -16.3% (inactive) in experiment [3]; -19.3% (inactive) in experiment [4]; -20.8% (inactive) in experiment [5].
With `C1=C(c2ccccc2)c2ccccc2CC1`, the growth inhibition was -7.25% (inactive) in experiment [1]; -0.35% (inactive) in experiment [2]; -3.45% (inactive) in experiment [3]; 2.2% (inactive) in experiment [4]; 3% (inactive) in experiment [5].
Consider `O=C(C(c1ccccc1)C(F)(F)F)N1CCCC1` (stereo not given), for which the growth inhibition in experiment [1] is -7.8% (inactive); in experiment [2] it was 5.05% (inactive); in experiment [3] it was -13.3% (inactive); in experiment [4] it was 13.8% (inactive); in experiment [5] it was 0.6% (inactive).
Turning to `CCCCC(C)NC(=O)c1ccccc1` (stereo not given), the growth inhibition was 11.3% (inactive) in experiment [1]; -23.8% (inactive) in experiment [2]; -52.5% (inactive) in experiment [3]; -3.8% (inactive) in experiment [4]; 2% (inactive) in experiment [5].
With `CC1CCC2(OC1)OC1CC3C4CCC5CC(O)CCC5(C)C4C(=O)C(O)C3(C)C1C2C` (stereo not given), the growth inhibition was 17.9% (inactive) in experiment [1]; 49% (inactive) in experiment [2]; 16.7% (inactive) in experiment [3]; 14.5% (inactive) in experiment [4]; 41% (inactive) in experiment [5].
`O=C1c2ccccc2N2OC3(N4CCOCC4)CCCC3C12c1ccccc1` (stereo not given): the growth inhibition in experiment [1] is 21.9% (inactive); in experiment [2], 45.3% (inactive); in experiment [3] it was 25.9% (inactive); in experiment [4], 60% (inactive); in experiment [5] it was 48.5% (inactive).
Taken in the same sequence, the figures for `CN(C)CCOC(=O)c1ccc(N)cc1` were 1.6% (inactive), -31.8% (inactive), -19.6% (inactive), 23.1% (inactive) and -8.35% (inactive).
For `CCCCCCCC/C=C\CCCCCCCC(=O)OC(C)CC(=O)N(C)C` (stereo not given), the growth inhibition in experiment [1] was -23.4% (inactive); in experiment [2], 10.6% (inactive); in experiment [3], -6.55% (inactive); in experiment [4], -11.6% (inactive); in experiment [5], 3.95% (inactive).
For `CC(=O)CSc1cc(C)c2ccccc2n1`, the growth inhibition is -7.35% (inactive) in experiment [1]; -11.1% (inactive) in experiment [2]; -10.8% (inactive) in experiment [3]; -13.1% (inactive) in experiment [4]; 1.05% (inactive) in experiment [5].
For `CCOC(=O)c1cc(C)[nH]n1` the same measures were -26.1% (inactive), -6.75% (inactive), -11.7% (inactive), -26.9% (inactive) and 2.15% (inactive).
For `CN1C(=O)C23CCCN2C(=O)C1(C)SC(=N)S3` (stereo not given), the growth inhibition in experiment [1] is 7.6% (inactive); in experiment [2], -2.55% (inactive); in experiment [3], -45.4% (inactive); in experiment [4] it was 2% (inactive); in experiment [5] it was 4.95% (inactive).
With `CC(C)OC(=O)c1ccc(NCC2=CC(=O)C=CC2=O)cc1`, the growth inhibition in experiment [1] was 79.2% (active); in experiment [2], 63.5% (inactive); in experiment [3], 57.1% (inactive); in experiment [4], 46.1% (inactive); in experiment [5] it was 88.2% (active).
Consider `Cc1ccc(-n2cnc3c(Cl)ncnc32)cc1`, for which the growth inhibition in experiment [1] is -0.05% (inactive); in experiment [2], -12.1% (inactive); in experiment [3], -15.2% (inactive); in experiment [4], -16.8% (inactive); in experiment [5], 3.3% (inactive).
Taken in the same sequence, the figures for `CC(C)COC1CN=NN1/C=C1\CCOC1=O` (stereo not given) were 10.4% (inactive), 14.3% (inactive), -6.65% (inactive), 24.2% (inactive) and -3% (inactive).
For `O=c1cc(CC(O)(c2ccccc2)c2ccccc2)cc[nH]1`, the growth inhibition in experiment [1] was 3.8% (inactive); in experiment [2], -4.65% (inactive); in experiment [3], -10.8% (inactive); in experiment [4] it was -0.35% (inactive); in experiment [5], -1% (inactive).
For `CC(=O)Nc1ccc(/C=N/Nc2nc3ccccc3s2)cc1` the same measures were -11% (inactive), -5% (inactive), -50.4% (inactive), 1.9% (inactive) and 31.1% (inactive).
`CC1CC(C[N+](=O)[O-])CC2(C1)OCCO2` (stereo not given): the growth inhibition is -25.3% (inactive) in experiment [1]; -28.6% (inactive) in experiment [2]; 5.1% (inactive) in experiment [3]; -28.8% (inactive) in experiment [4]; -5.15% (inactive) in experiment [5].
As to `CCOC(=O)C(c1ccccc1)N(CCCN(CC)CC)c1ccccc1` (stereo not given), the growth inhibition in experiment [1] was -3.25% (inactive); in experiment [2], 1.6% (inactive); in experiment [3] it was -9.1% (inactive); in experiment [4] it was 5.15% (inactive); in experiment [5], 0.45% (inactive).
Take `CN1C(=O)C(Cc2cnc[nH]2)NC1=S` (stereo not given): the growth inhibition in experiment [1] is 25.1% (inactive); in experiment [2] it was 22.6% (inactive); in experiment [3], -7.5% (inactive); in experiment [4] it was 10.7% (inactive); in experiment [5], 1.1% (inactive).
For `CC1(O)CC2C(CC1SCCO)C2(C)C` (stereo not given) the same measures were -10.8% (inactive), -42.1% (inactive), -11.1% (inactive), -56% (inactive) and -30.5% (inactive).
As to `NC[C@H]1Nc2ccccc2[C@@H](O)C1O` (stereo not given in full), the growth inhibition in experiment [1] is 6.95% (inactive); in experiment [2] it was 0.4% (inactive); in experiment [3], 8.9% (inactive); in experiment [4], 12.6% (inactive); in experiment [5], -12.1% (inactive).
For `[O-][N+]1=CCCC1`, the growth inhibition in experiment [1] was -13.9% (inactive); in experiment [2] it was -0.65% (inactive); in experiment [3] it was -5.5% (inactive); in experiment [4], -0.2% (inactive); in experiment [5] it was -16.4% (inactive).
As for `COc1cc2ccc1-c1cc(ccc1O)CC1c3cc4c(cc3CCN1C)Oc1c(OC)cc3c(c1O4)C(C2)N(C)CC3` (stereo not given), the growth inhibition was -7.15% (inactive) in experiment [1]; -18.5% (inactive) in experiment [2]; -1.7% (inactive) in experiment [3]; -6.15% (inactive) in experiment [4]; 0.25% (inactive) in experiment [5].
In the case of `CN=C1N[N+]2=CCCCC2S1` (stereo not given), the growth inhibition in experiment [1] was 3.35% (inactive); in experiment [2] it was 19.7% (inactive); in experiment [3] it was 0.75% (inactive); in experiment [4] it was 2.4% (inactive); in experiment [5] it was 13.3% (inactive).
For `COc1ccc(/C=C2\CCCC3=C2NC(=S)NC3c2ccc(OC)cc2)cc1` (stereo not given), the growth inhibition in experiment [1] is 21.4% (inactive); in experiment [2] it was -6.35% (inactive); in experiment [3], 5.9% (inactive); in experiment [4] it was -1.95% (inactive); in experiment [5], -37.4% (inactive).
As to `CCCCCCCC[N+](C)([O-])CCCCCC[N+](C)([O-])CCCCCCCC` (stereo not given), the growth inhibition was 25.2% (inactive) in experiment [1]; 69.8% (inactive) in experiment [2]; 66.8% (inactive) in experiment [3]; 5.85% (inactive) in experiment [4]; 76.2% (active) in experiment [5].
